# Experimental data taken from PubChem BioAssay AID1030 (National Center for Advancing Translational Sciences (NCATS), 2008).
# In all, about 220,000 compounds went through this assay and about 16,000 (7.3%) were called active. About 25% were inconclusive and are not listed. Calls follow the shape of the dose curve; as a rule, active = well fitted inhibition curve with a large enough effect (not every such curve was filed as active); inconclusive = small, poorly fitted or top-dose-only effect, or another doubt; inactive = no such curve, though single readings can be large or run the other way. The list comes from a sample in which actives are over-represented; it also holds similar structures and randomly drawn compounds. Entries that show only a call come without a potency. Peptide text beside a SMILES is read from it. * marks the point of attachment. OPac = O=C(CO*)c1ccccc1; Bz = O=C(c1ccccc1)*
# Molecular target: Aldehyde dehydrogenase 1A1 (Homo sapiens) (UniProt P00352)
# Sequence (P00352 whole entry, looked up): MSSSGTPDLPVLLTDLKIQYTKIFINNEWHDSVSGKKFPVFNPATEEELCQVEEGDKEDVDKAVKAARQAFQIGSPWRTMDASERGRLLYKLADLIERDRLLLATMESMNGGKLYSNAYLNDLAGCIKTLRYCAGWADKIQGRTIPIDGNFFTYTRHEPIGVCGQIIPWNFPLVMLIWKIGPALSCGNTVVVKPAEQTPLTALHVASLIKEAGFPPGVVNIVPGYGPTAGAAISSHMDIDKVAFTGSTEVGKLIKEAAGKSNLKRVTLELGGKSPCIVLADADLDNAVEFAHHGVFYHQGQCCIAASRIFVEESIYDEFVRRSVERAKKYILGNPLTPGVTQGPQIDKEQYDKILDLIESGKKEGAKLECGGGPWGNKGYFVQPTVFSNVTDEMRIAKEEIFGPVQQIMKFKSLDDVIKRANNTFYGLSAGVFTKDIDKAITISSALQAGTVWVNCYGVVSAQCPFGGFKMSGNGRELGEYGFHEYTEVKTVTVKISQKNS
# Assay: qHTS Assay for Inhibitors of Aldehyde Dehydrogenase 1 (ALDH1A1)
# Settings: Purified ALDH1A1, NADH fluorescence, propionaldehyde substrate; series mostly up to 75.3 µM
# Potency is read from the fitted curve at half-maximal effect.
Structure (SMILES),Potency,"activity, negative = inhibition"
O=[N+]([O-])c1cc(S(=O)(=O)CCCN2CCOCC2)ccc1F,inactive,–
O=C(NC1CCCCC1)c1cc([N+](=O)[O-])ccc1N1CCOCC1,inactive,–
Nc1nc(NC(=O)/C=C/c2ccc(F)cc2)nn1-c1ccccc1,inactive,–
Nc1ncnc(Nc2cccc(Cl)c2Cl)n1,inactive,–
CN(CC(=O)Nc1ccccc1[N+](=O)[O-])Cc1ccc(Br)cc1,inactive,–
NC(=O)C1CCN(Cc2nc3c(Br)cc(Br)cc3c(=O)[nH]2)CC1,inactive,–
COc1ccccc1OCC(=O)OCn1c(SC)nnc(C)c1=O,inactive,–
COc1cc(OC)c(-n2c(C)cc(C=O)c2C)cc1Cl,7.08 µM (active),–
CCC(C)(C)n1nnnc1C(c1cccs1)N1CCN(Cc2ccccc2)CC1 (centres undefined),inactive,–
O=C(CSc1nnc2scc(-c3ccc(F)cc3)n12)NCc1ccco1,inactive,–
CCOC(=O)C1CCN(S(=O)(=O)c2cc(F)ccc2OC)CC1,inactive,–
O=C(N/N=C/c1cc([N+](=O)[O-])ccc1O)/C(=C\c1cccs1)NC(=O)c1ccccc1,inactive,–
COc1ccc(-c2[nH]ncc2CN(Cc2nccn2C)C(C)C)cc1F,inactive,–
CC(C)CCN1CCN(Cc2ccc(C(F)(F)F)cc2)CC1CCO (centres undefined),inactive,–
CCN1CCN(CCCCOc2ccccc2F)CC1,inactive,–
COc1cc(CN2CCN(Cc3ccc(C)cc3)CC2)c([N+](=O)[O-])cc1OC,17.8 µM (active),–
CCOC(=O)C1=C(C)c2ccccc2OC1C(=O)OCC (centres undefined),inactive,–
Cc1ccc(N(CCC(=O)O)S(=O)(=O)c2cccc(C(F)(F)F)c2)cc1,inactive,–
Cc1cccc(NC(=O)Nc2ccc3c(c2)OCO3)n1,inactive,–
Cc1ccc(O)c(CNc2nc3ccccc3n2C)c1,inactive,–
CCN(CC)CCN(C(=O)c1ccc(N2C(=O)CCC2=O)cc1)c1nc2cc3c(cc2s1)OCO3,20 µM (active),–
COc1ccccc1N(C)S(=O)(=O)c1ccc(Cl)c(C(=O)N2CCC(C(N)=O)CC2)c1,inactive,–

Structure (SMILES),Potency,"activity, negative = inhibition"
NS(=O)(=O)c1ccc(N2C(=O)C3C4CC(C(Br)C4Br)C3C2=O)cc1 (centres undefined),inactive,–
Cn1nnnc1-c1cc(Cl)cc(Cl)c1,inactive,–
Cc1ccc2[nH]c(C)c(CCNC(=O)NC3CCCCC3)c2c1,inactive,–
O=C(c1ccncc1)c1ccc([N+](=O)[O-])cc1,inactive,–
O=C(COc1ccc(Br)cc1F)NC1CCN(Cc2ccccc2)CC1,inactive,–
O=C(CNC(=O)c1ccccc1)NCC(=O)OCC(=O)c1ccccc1 (Bz-Gly-Gly-OPac),inactive,–
COc1ccc(-c2cc(C(=O)NCCCn3ccnc3)no2)cc1,inactive,–
O=C1CCN(C(=S)NCCc2ccccc2)CC1,inactive,–
Cc1cc([N+](=O)[O-])c(-c2ccc(/C=N/n3cnnc3)o2)cc1Cl,inactive,–
C/C(=N/OC(=O)c1cccc(C(F)(F)F)c1)c1cnccn1,inactive,–
Cc1ccc(NC(=S)N(CCCN2CCC(C)CC2)Cc2ccco2)cc1,inactive,–
Cc1cc(NC(=O)CSCc2ccccc2C)no1,inactive,–
COc1ccc(CCNC(=O)Cn2c(=O)n(CC3CCCO3)c(=O)c3ccccc32)cc1OC (centres undefined),inactive,–
CCCc1cc(-c2n[nH]c(=S)n2Cc2ccccc2)cs1,7.94 µM (active),–
Cc1onc(C(=O)NN)c1-c1csc(COc2ccccc2)n1,inactive,–
CC12C(=O)N(c3ccccc3)C(=O)C1C(c1ccccc1)N1CCCN12 (centres undefined),inactive,–
O=C(Nc1ccccc1N1CCN(C(=O)c2ccccc2)CC1)c1ccc2c(c1)OCO2,10 µM (active),–
O=C(/C=C\NCC(=O)c1ccccc1)c1ccccc1,2.51 µM (active),–
CC(O)c1cccc(NC(=O)Cc2cccc3ccccc23)c1 (centres undefined),inactive,–
Cc1ccc(C)c(OCC(=O)N2CCN(C(=O)c3ccco3)CC2)c1,inactive,–
CN(C)c1nc(N)nc(Cn2nnc(-c3ccc(C(F)(F)F)cc3)n2)n1,inactive,–
CCOC(=O)c1ccc(N2C(=O)CC(N3CCN(C(=O)c4ccccc4)CC3)C2=O)cc1 (centres undefined),3.55 µM (active),–

Structure (SMILES),Potency,"activity, negative = inhibition"
COC(=O)Cc1c(O)ccn(Cc2cccc(C(F)(F)F)c2)c1=O,inactive,–
COc1c2c(cc3occ(-c4ccc5c(c4)OCO5)c(=O)c13)OC(C)(C)C=C2,14.1 µM (active),–
COc1ccc(NS(=O)(=O)c2ccc(NC(=S)NC(=O)/C=C/c3ccc(C)cc3)cc2)nn1,inactive,–
CCOC(=O)c1cc2c(=O)[nH]c(C(Cl)(Cl)Cl)nc2o1,inactive,–
CC1CCCN(CC(O)COc2ccc3c(c2)OCO3)C1 (centres undefined),inactive,–
CCOC(=O)Cc1ncccc1C(=O)Nc1ccc(OC(F)(F)F)cc1,inactive,–
CC1CCN(S(=O)(=O)c2ccc(S(=O)(=O)NCc3cccnc3)cc2)CC1,inactive,–
Cc1ccc(OC(=O)c2cc3ccccc3o2)cc1,inactive,–
c1nnc2c3c4c(sc3ncn12)CCC4,inactive,–
Cc1ccc(Nc2nc(CSc3nnnn3-c3ccccc3)cc(=O)[nH]2)cc1,22.4 µM (active),–
Cc1ccc(NC(=O)CN2CCCCC2)c2c1CC(C)(C)O2,inactive,–
O=C(Nc1ccc(Cl)cc1)/C(=C1\CCCN1)[N+](=O)[O-],inactive,–
COc1ccccc1CNC(=O)COc1ccc(C)nc1[N+](=O)[O-],inactive,–
O=C1CN(C(=O)CN2C(=O)NC3(CCCCC3)C2=O)c2ccccc2N1,15.8 µM (active),–
CCn1c(CNS(=O)(=O)c2ccc(Cl)cc2)n[nH]c1=S,inactive,–
O=C(CCNC(=O)Cn1ccc2ccccc2c1=O)NCCC1=CCCCC1,inactive,–
O=C(Nc1ccc(C(=O)O)cc1)/C(=C/c1ccc([N+](=O)[O-])cc1)NC(=O)c1ccccc1,inactive,–
CCOC(=O)C1CCCN(C(=O)/C=C/c2ccc(OC)cc2)C1 (centres undefined),22.4 µM (active),–
O=C(/C=C/c1ccccc1Cl)Nc1ccc(S(=O)(=O)Nc2ncccn2)cc1,inactive,–
O=C(CSc1nc2ccccc2[nH]1)N/N=C/C=C\c1ccccc1[N+](=O)[O-],5.01 µM (active),–
CCOC(=O)C1C(c2ccc(Cl)cc2)NC(=S)NC1(O)C(F)(F)F (centres undefined),7.94 µM (active),–
Cc1cc2c(cc1C)NC(c1ccccn1)C1=C(CC(C)(C)CC1=O)N2 (centres undefined),14.1 µM (active),–

Structure (SMILES),Potency,"activity, negative = inhibition"
CC(C)(C)NC(=O)C(=O)NN=C1CCCCCCC1,inactive,–
CC(C)n1c(=O)[nH]c2cc(C(=O)Nc3ccccc3)ccc21,inactive,–
Cc1nc2ccccc2c2oc(C(=O)NCCCN3CCC(C)CC3)cc12,inactive,–
Cc1nnc(SCc2cccc(Cl)c2)n(N)c1=O,inactive,–
CC(NC(=O)CC1SC(N)=NC1=O)c1ccccc1 (centres undefined),inactive,–
CCOC(=O)c1c(NC(=S)NC(=O)c2ccco2)sc2c1CCCC2,inactive,–
Cn1c(=O)[nH]c(=O)c2c1nc(Br)n2CCCCSc1nc2ccccc2o1,inactive,–
CCCCN1C(=O)CCC(C(=O)O)C1c1ccc(OC)cc1 (centres undefined),inactive,–
COc1ccc(S(=O)(=O)N2CCCCC2)cc1Br,inactive,–
O=C(N1CCCC1)C12CC3CC(C1)CC(C(=O)N1CCCC1)(C3)C2,inactive,–
Cc1n[nH]c(=O)n1-c1ccc(C(C)C)cc1,inactive,–
O=C(CCc1ccccc1)NNC(=O)c1ccc(Br)cc1,inactive,–
Cc1c(CCOC(=O)c2cc([N+](=O)[O-])ccc2Cl)sc[n+]1CCCCS(=O)(=O)[O-],inactive,–
NC1=C([N+](=O)[O-])C(c2ccccc2)C2=C(CCCC2=O)O1 (centres undefined),inactive,–
CC1(C)CC(=O)C(N=Nc2c(F)cccc2F)=C(O)C1,12.6 µM (active),–
O=C1C(=O)N(c2ccccc2)c2ccccc21,6.31 µM (active),–
Cc1ccc(Cl)cc1NC(=O)COC(=O)C1CCCCC1,inactive,–
COc1cc(C(=O)NCc2ccc3c(c2)cc(C)n3C)cc(OC)c1OC,inactive,–
CCOc1ccc(NS(=O)(=O)c2ccc(C)c(C(N)=O)c2)cc1,inactive,–
CCOc1ccc(CCNC(=O)C2=C(C)C(=O)OC23CCC(C)CC3)cc1OCC (centres undefined),inactive,–
CCC(C)NC(=O)/C=C/c1ccc(S(=O)(=O)NCc2ccco2)cc1 (centres undefined),17.8 µM (active),–
C/C(=N\NC(=O)c1nc(C)cc(C)n1)c1ccccc1,inactive,–

Structure (SMILES),Potency,"activity, negative = inhibition"
COCCn1c(N)c(N(Cc2ccccc2)C(=O)C2CCCCC2)c(=O)[nH]c1=O,inactive,–
Cc1cc(C)c2cc(CN(Cc3cccs3)Cc3nnnn3CC3CCCO3)c(=O)[nH]c2c1 (centres undefined),11.2 µM (active),–
Cc1ccc(C(=O)N/C(=C/c2cccs2)C(=O)NCC2CCCO2)cc1 (centres undefined),inactive,–
Cc1ccc2c(c1)C(O)(CC(=O)c1cccc(-n3cccc3)c1)C(=O)N2 (centres undefined),inactive,–
O=C1CSC(=S)N1/N=C/c1ccc(O)c([N+](=O)[O-])c1,1.26 µM (active),–
N#CC1=C(N)OC2=C(C(=O)CCC2)C1C1CC=CCC1 (centres undefined),10 µM (active),–
N#Cc1c(C(F)(F)F)cc(-c2ccc(Cl)cc2)nc1SCC(=O)O,inactive,–
CC(=O)c1c(C)[nH]c(C(=O)NCCCN2CCCC2)c1C,inactive,–
Cc1cc(OCC(=O)NC2CCN(C)CC2)ccc1[N+](=O)[O-],inactive,–
O=C(NNc1cc(Cl)ccc1Cl)c1cccnc1Cl,inactive,–
CCOc1cc(NC(=O)c2ccccn2)c(OCC)cc1NC(=O)c1ccc(OC)cc1,inactive,–
Cc1cc(=O)[nH]c(N/N=C/c2c(C)nn(-c3ccccc3Cl)c2Cl)n1,5.01 µM (active),–
COc1ccc(CC(=O)NCc2nnc(SCC(=O)Nc3nccs3)n2C)cc1,inactive,–
CCC(=O)NC(=S)Nc1ccc(NC(=O)c2ccco2)c(Cl)c1,3.55 µM (active),–
Cc1cc(C)nc(NC(=O)Nc2ccccc2C(F)(F)F)n1,35.5 µM (active),–
Cc1cnc(C(=O)OCC(=O)N2CCc3ccccc32)cn1,3.16 µM (active),–
O=C(Cl)c1ccccc1[N+](=O)[O-],inactive,–
O=C(c1ccc(-n2cnnn2)cc1)N1CCN(C(c2ccccc2)c2ccccc2)CC1,inactive,–
C=CCN1c2ccccc2[C@]23C[C@@H](C(=O)OC)N(S(=O)(=O)c4ccc([N+](=O)[O-])cc4)C2=NC(C(=O)OC)=C(C(=O)OC)[C@H]13,–,-3.11% [at 13.5 µM] (inactive)
Cc1ccc(NC(=O)C(=O)NCC2CCN(C(=O)c3cccc([N+](=O)[O-])c3)CC2)cc1,inactive,–
C/C(=N/OC(=O)c1c(-c2c(F)cccc2Cl)noc1C)c1cnccn1,inactive,–
